The text below walks through data of PubChem BioAssay AID588405 (Sanford-Burnham Center for Chemical Genomics, 2011).

Each structure is given as a SMILES string. About 6,200 (1.7%) of roughly 360,000 compounds were called active. Only a selection was taken, and actives are over-represented in it overall. Unmarked numbers belong to inactive results.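 How the source made its calls: active means inhibition of at least 50% at 20 µM; inactive means the rest.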

What is called inhibition is the change of the read-out against control, counted positive when it falls.

This assay is described as follows: Peg3 promoter-driven luciferase inhibitors, primary screen, cell-based, HeLa, luciferase luminescence (AID 588405). As to conditions: HeLa PEG-Prom luciferase reporter, overnight, at 20 µM, stronger effect = higher value. On the technique in general: Reporter assays use an easily measured gene product as a stand-in for the process of interest.
For the compound `CCNC(=O)C1(C)CCCN(C(=O)c2c(C)noc2C)C1` (stereo unspecified), the inhibition is -5.02%.
Regarding `CC=CCn1c(SCCCc2ccccc2)nc2c1c(=O)[nH]c(=O)n2C`, the inhibition is 0.45%.
To `CCOC(=O)C1=C(CCc2ccccc2)NC(=O)NC1c1ccc2ccccc2c1` (stereo unspecified) belongs 40.3%.
On to `O=C(Nc1cc(Br)ccc1F)c1nc[nH]c1C(=O)NCc1ccccc1`, for which the inhibition is 2.41%.
To `CC1(Oc2ccccc2-c2ccno2)CCN(Cc2ccc(-c3ccccc3)o2)C1` (stereo unspecified) belongs 0.4%.
To `Cc1nc2scc(-c3cccs3)c2c(=O)n1N` belongs 3.36%; to `Cc1ccc(C(=O)N2CCN(S(=O)(=O)N3CCOCC3)CC2)cc1`, 5.77%; to `COc1cccc2sc(N(CCCN(C)C)C(=O)CCS(=O)(=O)c3ccccc3)nc12`, 96.4% (active).
Consider `O=C(Cc1csc(Nc2nc(=S)[nH]c3ccccc23)n1)NCCCN1CCN(c2cccc(Cl)c2)CC1`, for which the inhibition is 53.1% (active).
Consider `COc1cccc(C(NC(C)=O)c2nc(-c3ccccc3OC)cs2)c1` (stereo unspecified), for which the inhibition was -8.65%.
As for `CCCCC1S/C(=N/N=C/c2cccs2)NC1=O` (stereo unspecified), the inhibition was -0.95%.
In the case of `COc1cccc(CNC(=O)Cc2csc(Nc3nc(=S)[nH]c4ccccc34)n2)c1`, the inhibition was 29.3%.
With `CC1=C(C(=O)N2CCOCC2)CC(CC(=O)NCc2cccs2)C(=O)N1CCCN1CCCC1=O` (stereo unspecified), the inhibition was 0.54%.
In the case of `CCOc1cc2[nH]c(=S)n(Cc3ccc(C(=O)N4CCN(C)CC4)cc3)c(=O)c2cc1OCC`, the inhibition was 105% (active).
`CC(C)(CCl)C(=O)Nc1ccc(Sc2ccc(F)cc2)cc1`: the inhibition is -14%.
With `CCOC(=O)C(C(=O)OCC)C(C#N)c1ccccc1` (stereo unspecified), the inhibition was 1.45%.
Take `CCNC(=O)C1(C)CCN(C(=O)c2ccccc2)C1` (stereo unspecified): the inhibition is -7.38%.
Under `COC(=O)c1ccc(CN2C(=O)C(Cc3ccccc3)ON=C2c2ncccc2C)o1` (stereo unspecified) stands 3.64%; under `COc1ccc(C(=O)O/N=C(\N)Cc2ccc(Cl)cc2Cl)cc1OC`, 110% (active); under `CN(C)CCCOc1ccc(-c2ccc3nccn3c2)cn1`, -2.16%.
Consider `CN1OC[C@@H]2CN(C(=O)c3cccnc3)[C@H](c3ccc(N4CCCCC4)cc3)C[C@@H]21`, for which the inhibition is -11.6%.
Under `CN[C@H]1C[C@H]2c3cc(Oc4ccccc4C)ccc3CCN2C(=O)[C@H]1[C@H](C)O` stands -28.3%.
To `CSc1ccc(-c2c(C#N)c(N)nc3c2c(C)nn3-c2ccccc2)cc1` belongs 76.2% (active); to `COc1ccc(C(c2nnnn2C2CCCC2)N2CCN(C/C=C/c3ccccc3)CC2)cc1` (stereo unspecified), -2%; to `CCC1(C)Cc2c(sc3nnn(CC(=O)Nc4ccc(Cl)cc4)c(=O)c23)CO1` (stereo unspecified), 11.2%.
Regarding `c1ccc(Cc2c(-c3ccco3)nc3c4ccccc4ccn23)cc1`, the inhibition is -310%.
In the case of `COc1cncc(-c2cnc3sc(NCCc4ccccn4)nn23)c1`, the inhibition was 37.3%.
Regarding `CCOc1ccc(CCN2C(=S)N([C@@H](CC(C)C)CN3CCC[C@@H]3CN3C(=S)NC[C@@H]3Cc3ccc(O)cc3)C[C@@H]2Cc2ccc(O)cc2)cc1`, the inhibition is 14.3%.
`NC(Cc1ccccc1)c1csc(Nc2cc(Oc3ccccc3)ncn2)n1` (stereo unspecified): the inhibition is 54.6% (active).
For the compound `CC(=O)N1CCN(S(=O)(=O)c2ccc(C)c([N+](=O)[O-])c2)C1C(C)C` (stereo unspecified), the inhibition was 9.74%.
In the case of `Cc1cc(Br)cn2c(Cc3ccsc3)c(-c3ccc(C#N)cc3)nc12`, the inhibition is -3.22%.
For `COc1ccc(S(=O)(=O)NC(=O)C2(C)CCN2C(=O)COc2ccc(Cl)cc2)cc1` (stereo unspecified), the inhibition is 0.32%.
Regarding `CNC(=O)c1[nH]cnc1C(=O)N[C@@H](CC(C)C)C(=O)OCc1ccccc1`, the inhibition was 4.89%.
For `CC(C)(O)C#Cc1ccc(CNC[C@H]2O[C@@H](n3cnc4c(=O)[nH]c(N)nc43)[C@H](O)[C@@H]2O)s1`, the inhibition was 14.8%.
`CC1(C(=O)NCc2cccc3ccccc23)CCN1Cc1ccc(-c2ccccc2)o1` (stereo unspecified): the inhibition was 21.9%.
As for `CCOC(=O)c1c(C)[nH]c2c1-c1ccccc1C(=O)C2=O`, the inhibition was 108% (active).
For `Cc1c(-c2ccccc2)n[nH]c1C(=O)N=Nc1c(O)[nH]c2ccccc12`, the inhibition was -126%.
Under `Cc1c(C(=O)Nc2cccc(Cl)c2)cn2c(nc3ccccc32)c1C#N` stands 60.9% (active); under `CCc1nc2c(OCCOc3ccccc3)cccn2c1N(C)C(=O)c1ccc(OC)cc1`, 11.8%; under `COC(=O)[C@H](CCSC)NC(=O)Nc1ccc(OC)cc1`, 10.2%.
As for `CCOC(=O)c1ccccc1NC(=O)CSc1nc2c(sc(=S)n2CC)c(=O)[nH]1`, the inhibition is 8.72%.
For the compound `O=C(CC[C@H]1O[C@@H](n2ccc(=O)[nH]c2=O)[C@H](O)[C@@H]1O)N[C@H](Cc1ccccc1)C(=O)NCCCN1CCCC1=O`, the inhibition was -0.27%.
With `CCOC(=O)c1ccc(NC(=O)c2nc[nH]c2C(=O)NCc2ccccc2)cc1`, the inhibition is 32.4%.
To `CCOc1ccc(CCN2C(=O)c3cccnc3C2=O)cc1OCC` belongs -9.6%.
`Cc1ccc(-c2nc3ccc(Cl)cn3c2Cc2ccccc2)cc1`: the inhibition was -130%.
Under `COc1cc(CNCCN(C)C)ccc1OCc1c(F)cccc1Cl` stands 2.85%; under `O=C(Oc1ccc(-c2nc(-c3ccccn3)no2)cc1)c1ccccc1`, 66.5% (active); under `CCOc1c2ccc(C(=O)NCc3ccc4c(c3)OCO4)cc2nn1C`, -10.3%.
On to `O=C1C(Cl)=C(Oc2ccccc2)C(=O)c2ccccc21`, for which the inhibition is 104% (active).
Under `O=C1NC(O)CCN1C1CC(O)C(CO)O1` (stereo unspecified) stands 15.2%.
Consider `OC(c1ccc(Cl)cc1)c1ncc(-c2ccc(Cl)cc2)[nH]1` (stereo unspecified), for which the inhibition is -29.5%.
In the case of `CC1(Oc2cccc(F)c2)CCN(Cc2ccccc2OC(F)F)C1` (stereo unspecified), the inhibition was 2.93%.
To `CN1C[C@@H](CO)O[C@@H](n2cnc3c(N4CCN(CCO)CC4)ncnc32)C1` belongs 8.41%.
`Cc1ccsc1C(=O)OCC(=O)NCCc1ccccc1`: the inhibition is -156%.
As for `CCc1ccc(-n2c(SCc3cc(=O)n4cc(Br)ccc4n3)nc3[nH]ncc3c2=O)cc1`, the inhibition was 54.1% (active).
Consider `CC(=O)N1C[C@@H](CO)[C@@H](N(C)C(=O)c2ccco2)C[C@H]1c1ccccc1`, for which the inhibition is -9.39%.
`CCN(CC)CCCNC(=S)N(CCO)Cc1cc2cc3c(cc2[nH]c1=O)OCO3`: the inhibition is 5.64%.
For the compound `CCC(C)(C)c1ccc(Oc2ccc(NC(=O)COC(=O)C3=COCCO3)cc2)cc1`, the inhibition is 11.8%.
In the case of `Cc1ccc(/C=C(\C#N)C(=O)Nc2cccc3ncccc23)o1`, the inhibition was -27.1%.
For the compound `CC(=O)N(Cc1cc(=O)[nH]c2ccccc12)c1ccc(C)cc1C`, the inhibition was 23.2%.
Consider `CC(=O)Nc1ccc(-c2cn3cccnc3n2)cc1`, for which the inhibition was -72.3%.
`NC(=O)C1CCN(C(=O)c2cc(S(=O)(=O)N3CCN(c4ccccc4)CC3)ccc2Cl)CC1`: the inhibition was 56.8% (active).
Take `Cc1nc(SCC(=O)Nc2cc(C)on2)c2c(C)c(C)sc2n1`: the inhibition is 73.6% (active).
For the compound `CCCCSc1[nH]c(=O)c(C(=O)OCC)cc1C#N`, the inhibition is 3.02%.
Turning to `CCNC(=O)C1(C)CCCN(C(=O)c2ccc3ccccc3n2)C1` (stereo unspecified), the inhibition is -7.45%.
For `Cc1nc2c(OCc3cccc(Cl)c3)cccn2c1N(C)CC1CC1`, the inhibition is -12.2%.
In the case of `O=C(NC(c1ccc(-c2ccccc2)cc1)c1cnccn1)C1CCN(CCOc2ccc(Cl)cc2Cl)CC1` (stereo unspecified), the inhibition was 37.4%.
For `O=C(CC(O)(C(F)(F)F)C(F)(F)F)Nc1ccc(Cl)c(Cl)c1`, the inhibition was 69.9% (active).
Regarding `COc1ccc(OC)c(NC(=O)c2cc(-c3cc(F)ccc3OCC3CCCO3)n[nH]2)c1` (stereo unspecified), the inhibition is 25.5%.
Consider `Cc1ccc(CN2CC(N3CCC(Cc4ccccc4)CC3)CS2(=O)=O)cc1` (stereo unspecified), for which the inhibition is 15.9%.
`O=C(Nc1ccc(Cl)cc1)C1Cc2c(-c3ccc4c(c3)OCO4)ccnc2O1` (stereo unspecified): the inhibition was 29%.
As to `CN1CCC[C@@H]1CCO[C@](C)(c1ccccc1)c1ccc(Cl)cc1`, the inhibition is 14.3%.
As to `Cc1ccc(S(=O)(=O)N(C)C)cc1NC(=O)c1ccc(-n2cncn2)c([N+](=O)[O-])c1`, the inhibition was 6.01%.
To `Cc1cc(C)n2nc(C(=O)OC(C)C(=O)c3cc(C)c(C)cc3C)nc2n1` (stereo unspecified) belongs -10.9%.
As for `CS/C(=C\C(=O)c1ccco1)Nc1ccccc1Cl`, the inhibition is -49.5%.
Regarding `CCOC(=O)c1sc(NC(=O)CCN2CCOCC2)c(C(=O)OCC)c1C`, the inhibition is 4.41%.
To `COc1ccc(CC(N)c2csc(NC(=O)Nc3ccc(C(C)C)cc3)n2)cc1` (stereo unspecified) belongs 100% (active).
To `CC1=C(C(=O)N(C(C)C)C(C)C)CC(CC(=O)NCC2CCCCC2)C(=O)N1Cc1ccccc1` (stereo unspecified) belongs 11.2%; to `CC(Nc1ccc([N+](=O)[O-])cc1[N+](=O)[O-])c1ccccc1` (stereo unspecified), 31.3%; to `COc1cccc(CN(C)CC(O)COC(c2ccccc2)c2ccccc2C)c1` (stereo unspecified), 4.99%.
For the compound `O=C(CCCCCn1c(=S)[nH]c2cc3c(cc2c1=O)OCO3)N1CCN(c2ccc(F)cc2)CC1`, the inhibition was -0.75%.
Under `COc1cccc(-c2sc3ccc(OC)cc3c2-c2ccc(OCCN3CCCCC3)cc2)c1` stands 87.9% (active).
For the compound `CC(C)Cn1c(N)c(C(=O)COC(=O)CN2C(=O)C3CC=CCC3C2=O)c(=O)n(C)c1=O` (stereo unspecified), the inhibition is 21.8%.
`O=C1C=C(c2ccc(Cl)cc2)C(=O)N1Nc1ccccc1`: the inhibition was 105% (active).
Regarding `CC(C)CNC(=O)C1(C)CCCN1C(=O)CSc1ccccc1` (stereo unspecified), the inhibition was -0.74%.
Consider `S=C(NCCCc1ccccc1)Nc1ccc(Br)cc1`, for which the inhibition is 5.05%.
Regarding `Cc1csc2ncc(C(=O)N(Cc3ccccc3)c3ccccn3)c(=O)n12`, the inhibition is 81.4% (active).
As for `Cc1cccc(NC(=O)c2ccc(S(=O)(=O)N(C)CC3CCCO3)cc2)c1C` (stereo unspecified), the inhibition is 4.42%.
As to `CC(C)(C)c1cc(C(=O)N/N=C/c2ccc([N+](=O)[O-])s2)n[nH]1`, the inhibition was 50.6% (active).
Regarding `O=C(CCl)Nc1cccc(CP(=O)(c2ccccc2)c2ccccc2)c1`, the inhibition was 22.4%.
To `O=C1c2ccccc2-c2ccccc2NC1O` (stereo unspecified) belongs -8.48%.
